Reference: PubChem BioAssay (NCATS)
Inconclusive results are not listed. Active and inactive are the calls of the source. Calls follow the shape of the dose curve; as a rule, active = well fitted inhibition curve with a large enough effect; inconclusive = small, poorly fitted or top-dose-only effect; inactive = flat fitted curve, though single readings scatter.

Key:
Test in all cases: qHTS profiling for inhibitors of Plasmodium falciparum proliferation (AID 504749); also: nearly all actives have a fitted effect of over 60% in size
Settings in all cases: P. falciparum in erythrocytes, SYBR Green DNA, 72 h; series mostly up to 28.7 µM
AA1029 = system: AA1029
In short: (§1)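 P. falciparum-infected erythrocytes (0.3% parasitemia, 2.5% hematocrit final) were exposed to compounds for 72 h at 37 C in 5% CO2, then lysed with SYBR Green buffer overnight at room temperature; parasite DNA fluorescence was normalized to artemisinin and DMSO controls.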

AS120 = system: AS120
In short: as §1

ATS189 = system: ATS189
In short: as §1

ATS95 = system: ATS95
In short: as §1

C2A = system: C2A
In short: as §1

CP185 = system: CP185
In short: as §1

CP191 = system: CP191
In short: as §1

CP192 = system: CP192
In short: as §1

CP194 = system: CP194
In short: as §1

CP201 = system: CP201
In short: as §1

CP203 = system: CP203
In short: as §1

CP211 = system: CP211
In short: as §1

CP215 = system: CP215
In short: as §1

CP217 = system: CP217
In short: as §1

CP237 = system: CP237
In short: as §1

CP238 = system: CP238
In short: as §1

CP247 = system: CP247
In short: as §1

CP250 = system: CP250
In short: as §1

CP252 = system: CP252
In short: as §1

CP256 = system: CP256
In short: as §1

Measured: Potency

CCCC(C)C1(CC)C(=O)NC(=O)NC1=O (configuration not stated)
inactive: AA1029 | AS120 | ATS189 | ATS95 | C2A | CP185 | CP191 | CP192 | CP194 | CP201 | CP203 | CP211 | CP215 | CP217 | CP237 | CP238 | CP247 | CP250 | CP252 | CP256

CC(N)Cc1ccc(O)cc1 (configuration not stated)
inactive: AA1029 | AS120 | ATS189 | ATS95 | C2A | CP185 | CP191 | CP192 | CP194 | CP201 | CP203 | CP211 | CP215 | CP217 | CP237 | CP238 | CP247 | CP250 | CP252 | CP256

c1ccc2cc(CC3=NCCN3)ccc2c1
inactive: AA1029 | AS120 | ATS189 | ATS95 | C2A | CP185 | CP191 | CP192 | CP194 | CP201 | CP203 | CP211 | CP215 | CP217 | CP237 | CP238 | CP247 | CP250 | CP252 | CP256

N#CC1(N2CCCCC2)CCCCC1
inactive: AA1029 | AS120 | ATS189 | ATS95 | C2A | CP185 | CP191 | CP192 | CP194 | CP201 | CP203 | CP211 | CP215 | CP217 | CP237 | CP238 | CP247 | CP250 | CP252 | CP256

COC([CH2][Hg])CNC(=O)c1ccccc1OCC(=O)O (configuration not stated)
inactive: AA1029 | AS120 | ATS189 | ATS95 | C2A | CP185 | CP191 | CP192 | CP194 | CP201 | CP203 | CP211 | CP215 | CP217 | CP237 | CP238 | CP247 | CP250 | CP252 | CP256

O=C(CS(=O)C(c1ccccc1)c1ccccc1)NO (configuration not stated)
inactive: AA1029 | AS120 | ATS189 | ATS95 | C2A | CP185 | CP191 | CP192 | CP194 | CP201 | CP203 | CP211 | CP215 | CP217 | CP237 | CP238 | CP247 | CP250 | CP252 | CP256

C[N+]1(C)CCCCC1COC(=O)C(O)(c1ccccc1)c1ccccc1 (configuration not stated)
inactive: AA1029 | AS120 | ATS189 | ATS95 | C2A | CP185 | CP191 | CP192 | CP194 | CP201 | CP203 | CP211 | CP215 | CP217 | CP237 | CP238 | CP247 | CP250 | CP252

O=C1CCO1
inactive: AA1029 | AS120 | ATS189 | ATS95 | C2A | CP185 | CP191 | CP192 | CP194 | CP201 | CP203 | CP211 | CP215 | CP217 | CP237 | CP238 | CP247 | CP250 | CP252 | CP256

C=CCN1CCC23c4c5ccc(O)c4O[C@H]2C(=O)CC[C@@]3(O)C1C5 (some centres not stated)
inactive: AA1029 | AS120 | ATS189 | ATS95 | C2A | CP185 | CP191 | CP192 | CP194 | CP201 | CP203 | CP211 | CP215 | CP217 | CP237 | CP238 | CP247 | CP250 | CP252 | CP256

O=C(OCCN1CCCCC1)C(O)(c1ccccc1)c1ccccc1
inactive: AA1029 | AS120 | ATS189 | ATS95 | C2A | CP185 | CP191 | CP192 | CP194 | CP201 | CP203 | CP211 | CP215 | CP217 | CP237 | CP238 | CP247 | CP250 | CP252 | CP256

Cn1sc(Cl)cc1=O
inactive: AA1029 | AS120 | ATS189 | ATS95 | C2A | CP185 | CP191 | CP192 | CP194 | CP201 | CP203 | CP211 | CP215 | CP217 | CP237 | CP238 | CP247 | CP250 | CP252 | CP256

CCON=O
inactive: AA1029 | AS120 | ATS189 | ATS95 | C2A | CP185 | CP191 | CP192 | CP194 | CP201 | CP203 | CP211 | CP215 | CP217 | CP237 | CP238 | CP247 | CP250 | CP252 | CP256

O=[N+]([O-])c1ccc(F)c([N+](=O)[O-])c1
inactive: AA1029 | AS120 | ATS189 | ATS95 | C2A | CP185 | CP191 | CP192 | CP194 | CP201 | CP203 | CP211 | CP215 | CP217 | CP237 | CP238 | CP247 | CP250 | CP252 | CP256

O=[N+]([O-])C(Br)(CO)CO
inactive: AA1029 | AS120 | ATS189 | ATS95 | C2A | CP185 | CP191 | CP192 | CP194 | CP201 | CP203 | CP211 | CP215 | CP217 | CP237 | CP238 | CP247 | CP250 | CP252 | CP256

O=c1[nH]c(=O)n(Cl)c(=O)n1Cl
inactive: AA1029 | AS120 | ATS189 | ATS95 | C2A | CP185 | CP191 | CP192 | CP194 | CP201 | CP203 | CP211 | CP217 | CP237 | CP238 | CP247 | CP250 | CP252 | CP256

ClCC1CO1 (configuration not stated)
inactive: AA1029 | AS120 | ATS189 | ATS95 | C2A | CP185 | CP191 | CP192 | CP194 | CP201 | CP203 | CP211 | CP215 | CP217 | CP237 | CP238 | CP247 | CP250 | CP252 | CP256

C=CCN(C1=NCCN1)c1c(Cl)cccc1Cl
inactive: AA1029 | AS120 | ATS189 | ATS95 | C2A | CP185 | CP191 | CP192 | CP194 | CP201 | CP203 | CP211 | CP215 | CP217 | CP237 | CP238 | CP247 | CP250 | CP252 | CP256

CN1c2ccccc2C(NCCCCCCC(=O)O)c2ccc(Cl)cc2S1(=O)=O (configuration not stated)
inactive: AA1029 | AS120 | ATS189 | ATS95 | C2A | CP185 | CP191 | CP192 | CP194 | CP201 | CP203 | CP211 | CP215 | CP217 | CP237 | CP238 | CP247 | CP250 | CP252 | CP256

COc1ccc2c3c1O[C@H]1C(=O)CC[C@H]4[C@@H](C2)N(C)CC[C@]314
inactive: AA1029 | AS120 | ATS189 | ATS95 | C2A | CP185 | CP191 | CP192 | CP194 | CP201 | CP203 | CP211 | CP217 | CP237 | CP238 | CP247 | CP250 | CP252 | CP256

O=P(O)(O)C(Cl)(Cl)P(=O)(O)O
inactive: AA1029 | AS120 | ATS189 | ATS95 | C2A | CP185 | CP191 | CP192 | CP194 | CP201 | CP203 | CP211 | CP215 | CP217 | CP237 | CP238 | CP247 | CP250 | CP252 | CP256

CC(=O)OC1CN2CCC1CC2 (configuration not stated)
inactive: AA1029 | AS120 | ATS189 | ATS95 | C2A | CP185 | CP191 | CP192 | CP194 | CP201 | CP203 | CP211 | CP215 | CP217 | CP237 | CP238 | CP247 | CP250 | CP252 | CP256

O=c1[nH]cc(N(CCCl)CCCl)c(=O)[nH]1
inactive: AA1029 | AS120 | ATS189 | ATS95 | C2A | CP185 | CP191 | CP192 | CP194 | CP201 | CP203 | CP211 | CP215 | CP217 | CP237 | CP238 | CP247 | CP250 | CP252 | CP256

CC(=O)O[C@H]1CC[C@H]2[C@@H]3CCC4=CC(=O)CCC4=C3C=C[C@]12C
inactive: AA1029 | AS120 | ATS189 | ATS95 | C2A | CP185 | CP191 | CP192 | CP194 | CP201 | CP203 | CP211 | CP215 | CP217 | CP237 | CP238 | CP247 | CP250 | CP252 | CP256

CCOC(=O)c1ccccc1C(=O)OCC
inactive: AA1029 | AS120 | ATS189 | ATS95 | C2A | CP185 | CP191 | CP192 | CP194 | CP201 | CP203 | CP211 | CP215 | CP217 | CP237 | CP238 | CP247 | CP250 | CP252 | CP256

[N-]=[N+]=CC(=O)OCC(N)C(=O)O (configuration not stated)
inactive: AA1029 | AS120 | ATS189 | ATS95 | C2A | CP185 | CP191 | CP192 | CP194 | CP201 | CP203 | CP211 | CP215 | CP217 | CP237 | CP238 | CP247 | CP250 | CP252 | CP256

O=[N+]([O-])c1ccccc1
inactive: AA1029 | AS120 | ATS189 | ATS95 | C2A | CP185 | CP191 | CP192 | CP194 | CP201 | CP203 | CP211 | CP215 | CP217 | CP237 | CP238 | CP247 | CP250 | CP252 | CP256

CCCCNCC(O)c1ccc(O)cc1 (configuration not stated)
inactive: AA1029 | AS120 | ATS189 | ATS95 | C2A | CP185 | CP191 | CP192 | CP194 | CP201 | CP203 | CP211 | CP215 | CP217 | CP237 | CP238 | CP247 | CP250 | CP252 | CP256
